The structures appear in SMILES notation. Inconclusive results are not listed. Values without a mark were called inactive. Unless noted, the call rests on the fitted dose curve.
On the % scale 0 is the no-effect control and ±100 the full control effect.

In the first test the test system is thyroid hormone receptor (rat, GH3 cells). The test can be described thus: qHTS assay to identify small molecule agonists of the thyroid receptor (TR) signaling pathway (AID 743066). Particulars: GH3.TRE-Luc cells, TR agonist luciferase, 24 h; series mostly up to 83.9 µM; activation: at the top concentration.
In the case of `COc1ccc2c(c1)c1c3n2CCN(C)C3=NCC1`, the “activation” value is -2.11%.

As to `Cc1ccc(C)c([N+](=O)[O-])c1`, the “activation” value was -0.254%.

With `O=C(O)CNC(=O)CNC(=O)CNC(=O)CSC(=O)c1ccccc1`, the “activation” value was -0.878%.

As to `OCC(O)CN1CCN(c2ccccc2)CC1` (configuration not stated), the “activation” value is 0.152%.

With `OCCN1CCOCC1`, the “activation” value is 2.42%.

On to `CCC(C)C(C)=O` (configuration not stated), for which the “activation” value was 1.02%.

As for `Cc1ccnc(N)c1`, the “activation” value was 0.334%.

Take `CCCCOC(=O)[C@H](C)O`: the “activation” value is 1.54%.

For the molecule `O=C(NCN1CCOCC1)c1cnccn1`, the “activation” value is -0.0107%.

For the molecule `COC(=O)CCCCC(=O)O`, the “activation” value is 0.878%.

Take `C=C(C)[C@@H]1CC=C(C)C(=O)C1`: the “activation” value is -0.0377%.

On to `COC(=O)c1ccccc1C(=O)O`, for which the “activation” value was 1.09%.

With `c1ccc(-c2nn[nH]n2)cc1`, the “activation” value was 0.004%.

As for `N[C@@H](Cc1ccc(O)cc1)C(=O)O`, the “activation” value was 0.45%.

In the case of `O=Cc1ccccc1Cl`, the “activation” value was 0.2%.

Turning to `OCC1(CO)COCOC1`, the “activation” value was 1.94%.

For `C=CCSSCCC`, the “activation” value is 0.881%.

With `COc1cc2c(cc1OC)C(=O)C(CC1CCN(Cc3ccccc3)CC1)C2` (configuration not stated), the “activation” value was -5.11%.

As for `CC(C)c1ccc(C=O)cc1`, the “activation” value is 5.12%.

`CC(=O)CC(=O)OC(C)(C)C`: the “activation” value is 0.12%.

Take `O=C(O)CONC(=O)c1ccccc1`: the “activation” value is 0.942%.

For the molecule `CCCCCCCCCCCCCBr`, the “activation” value is -0.264%.

For `CC1CC(=O)CC(C)(C)C1` (configuration not stated), the “activation” value is 0.621%.

Consider `c1ccc2cnccc2c1`, for which the “activation” value is 0.246%.

On to `ONc1ccccc1`, for which the “activation” value was 0.577% [at 95.2 µM].

On to `O=C(Cl)c1ccccc1[N+](=O)[O-]`, for which the “activation” value is 0.102% [at 95.2 µM].

Turning to `Cn1c(=O)c2[nH]c(Br)nc2n(C)c1=O`, the “activation” value was 1.49%.

Take `CCCC(=O)OCCC(C)CCC=C(C)C` (configuration not stated): the “activation” value was -0.16%.

For `C=C(C)c1cccc(C(C)(C)N=C=O)c1`, the “activation” value is 0.64%.

Regarding `O=C[O][Al]([O]C=O)[O]C=O`, the “activation” value is 4.74%.

Turning to `CN1CCOC(c2ccccc2)c2ccccc2C1` (configuration not stated), the “activation” value was -0.196% [at 39.4 µM].

The target of a further test is Estrogen receptor (Homo sapiens) (UniProt P03372). As to the kind of experiment: qHTS assay to identify small molecule antagonists of the estrogen receptor alpha (ER-alpha) signaling pathway (AID 743069; active means well fitted curve in the direction sought with a large enough effect in the signal ratio in the repeat runs, not every such curve was filed as active; the % refers to the signal ratio). Particulars: HEK293 ER-alpha-UAS-bla, beta-lactamase ratio, antagonist mode; series mostly up to 69.4 µM; activity, negative = inhibition: at the top concentration. In short, it runs like this: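 Antagonist mode: compounds in DMSO were co-added with 17beta-estradiol to ER-alpha-bla HEK293 cells (2% charcoal-stripped serum) and left 18 h at 37C. Reporter inhibition was measured as FRET fluorescence after 2 h LiveBLAzer substrate at room temperature.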
Chain of Estrogen receptor (Homo sapiens) (P03372 whole entry, looked up): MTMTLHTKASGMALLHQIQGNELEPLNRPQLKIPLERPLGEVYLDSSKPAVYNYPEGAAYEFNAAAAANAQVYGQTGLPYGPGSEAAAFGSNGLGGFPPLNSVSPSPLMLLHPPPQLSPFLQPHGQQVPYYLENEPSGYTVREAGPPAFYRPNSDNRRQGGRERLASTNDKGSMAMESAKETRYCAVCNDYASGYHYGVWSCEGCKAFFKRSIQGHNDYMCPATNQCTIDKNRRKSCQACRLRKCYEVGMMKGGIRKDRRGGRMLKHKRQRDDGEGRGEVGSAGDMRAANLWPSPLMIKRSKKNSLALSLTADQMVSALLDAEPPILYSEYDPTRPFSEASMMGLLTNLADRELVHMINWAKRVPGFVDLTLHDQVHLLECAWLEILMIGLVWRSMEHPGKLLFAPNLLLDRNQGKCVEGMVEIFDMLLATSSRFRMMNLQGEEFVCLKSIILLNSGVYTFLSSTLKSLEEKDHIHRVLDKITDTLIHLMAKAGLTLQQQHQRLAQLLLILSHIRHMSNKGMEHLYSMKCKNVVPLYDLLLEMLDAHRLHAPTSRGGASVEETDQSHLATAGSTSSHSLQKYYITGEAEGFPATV
A general note: qHTS replaces the single test concentration by a dilution series.
On to `O=C(O)CNC(=O)CNC(=O)CNC(=O)CSC(=O)c1ccccc1`, for which the “activity, negative = inhibition” value was -8.31%.

For `CCCCOC(=O)[C@H](C)O`, the “activity, negative = inhibition” value was 4.93%.

Consider `O=C(NCN1CCOCC1)c1cnccn1`, for which the “activity, negative = inhibition” value was 5.6%.

Regarding `COC(=O)CCCCC(=O)O`, the “activity, negative = inhibition” value was 6.59%.

For `C=C(C)[C@@H]1CC=C(C)CC1`, the “activity, negative = inhibition” value was -27.4%.

In the case of `CC(C)c1ccc(C=O)cc1`, the “activity, negative = inhibition” value is -44.4%.

For `CC(=O)CC(=O)OC(C)(C)C`, the “activity, negative = inhibition” value is 9.47%.

With `CC1CC(=O)CC(C)(C)C1` (configuration not stated), the “activity, negative = inhibition” value is 9.19%.

As to `ONc1ccccc1`, the “activity, negative = inhibition” value was -2.8% [at 79.1 µM].

Take `C=C(C)c1cccc(C(C)(C)N=C=O)c1`: the “activity, negative = inhibition” value was 37%.

Consider `O=C[O][Al]([O]C=O)[O]C=O`, for which the “activity, negative = inhibition” value was -13.9%.

These data come from PubChem BioAssay (Tox21).
